# Test results published in PubChem BioAssay AID1159580 (chemical genetic matrix, 2015).
# Several values for one entry are separate records, joined by “and”; a condition that tells them apart may be missing. Identical values can stand only once. Hit rate of the full screen: of about 5,500 compounds, about 2,000 (36%) were called active. Inconclusive results (about 18%) are left out. The list shows a part of the results. Values without a mark were called inactive. Rule as the data show it: active = normalized growth mostly below about 0.91 (no sharp cut-off); inconclusive = no clear call, values can overlap the other calls; inactive = mostly above about 0.92.
# Experiment: chemical genetic growth profiling, strain panel (AID 1159580);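 also: tested at 20 µM; growth read once vehicle control cultures reached saturation at 30 °C; 1 = growth at the plate median or of vehicle wells; lower values mean less growth of the strain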
# Details: S. cerevisiae deletion strains, growth OD
structure (smiles),measurement,setting,value
CCCCCC1C(=O)CCC1CC(=O)OC (stereo not given),normalized growth,"locus YAL013W, strain DEP1, stronger effect = lower value",0.988
same,normalized growth,"locus YAL021C, strain ccr4, stronger effect = lower value",1.04
same,normalized growth,"locus YAL026C, strain drs2, stronger effect = lower value",0.988
same,normalized growth,"locus YAL030W, strain snc1, stronger effect = lower value",0.981
same,normalized growth,"locus YBL061C, strain skt5, stronger effect = lower value",0.984
same,normalized growth,"locus YBR009C, strain hhf1, stronger effect = lower value",0.972
same,normalized growth,"locus YBR021W, strain FUR4, stronger effect = lower value",0.921
same,normalized growth,"locus YBR023C, strain chs3, stronger effect = lower value",0.977
same,normalized growth,"locus YBR171W, strain sec66, stronger effect = lower value",0.96
same,normalized growth,"locus YBR229C, strain ROT2, stronger effect = lower value",0.991
same,normalized growth,"locus YBR231C, strain swc5, stronger effect = lower value",0.978
same,normalized growth,"locus YBR279W, strain paf1, stronger effect = lower value",0.986
same,normalized growth,"locus YCL011C, strain gbp2, stronger effect = lower value",0.988
same,normalized growth,"locus YCL016C, strain dcc1, stronger effect = lower value",0.979
same,normalized growth,"locus YCL029C, strain bik1, stronger effect = lower value",0.958
same,normalized growth,"locus YCL061C, strain MRC1, stronger effect = lower value",0.984
same,normalized growth,"locus YCL069W, strain vba3, stronger effect = lower value",0.986
same,normalized growth,"locus YCR088W, strain abp1, stronger effect = lower value",0.973
same,normalized growth,"locus YDL005C, strain med2, stronger effect = lower value",0.97
same,normalized growth,"locus YDL035C, strain GPR1, stronger effect = lower value",0.974
same,normalized growth,"locus YDL040C, strain nat1, stronger effect = lower value",0.981
same,normalized growth,"locus YDL074C, strain BRE1, stronger effect = lower value",0.992
same,normalized growth,"locus YDL101C, strain DUN1, stronger effect = lower value",1.01
same,normalized growth,"locus YDL134C, strain PPH21, stronger effect = lower value",1.01
same,normalized growth,"locus YDL185W, strain tfp1, stronger effect = lower value",0.931
same,normalized growth,"locus YDL192W, strain arf1, stronger effect = lower value",0.97
same,normalized growth,"locus YDR001C, strain nth1, stronger effect = lower value",0.984
same,normalized growth,"locus YDR069C, strain doa4, stronger effect = lower value",0.999
same,normalized growth,"locus YDR101C, strain arx1, stronger effect = lower value",0.96
same,normalized growth,"locus YDR137W, strain rgp1, stronger effect = lower value",0.996
same,normalized growth,"locus YDR150W, strain NUM1, stronger effect = lower value",0.975
same,normalized growth,"locus YDR159W, strain sac3, stronger effect = lower value",0.969
same,normalized growth,"locus YDR162C, strain NBP2, stronger effect = lower value",1.03
same,normalized growth,"locus YDR195W, strain ref2",0.991
same,normalized growth,"locus YDR297W, strain sur2, stronger effect = lower value",0.978
same,normalized growth,"locus YDR318W, strain mcm21, stronger effect = lower value",0.961
same,normalized growth,"locus YDR334W, strain swr1, stronger effect = lower value",0.986
same,normalized growth,"locus YDR335W, strain msn5, stronger effect = lower value",1.01
same,normalized growth,"locus YDR388W, stronger effect = lower value",0.954
same,normalized growth,"locus YDR392W, strain spt3, stronger effect = lower value",0.975
same,normalized growth,"locus YDR502C, strain sam2, stronger effect = lower value",0.996
same,normalized growth,"locus YEL003W, strain gim4, stronger effect = lower value",0.987
same,normalized growth,"locus YEL037C, strain rad23, stronger effect = lower value",0.984
same,normalized growth,"locus YEL061C, strain CIN8 (second series), stronger effect = lower value",0.989
same,normalized growth,"locus YEL061C, strain CIN8, stronger effect = lower value",0.991
same,normalized growth,"locus YER015W, strain faa2, stronger effect = lower value",0.98
same,normalized growth,"locus YER016W, strain bim1, stronger effect = lower value",0.986
same,normalized growth,"locus YER110C, stronger effect = lower value",0.898 (active)
same,normalized growth,"locus YER111C, strain swi4, stronger effect = lower value",0.982
same,normalized growth,"locus YER155C, strain BEM2 (second series), stronger effect = lower value",0.95
same,normalized growth,"locus YER155C, strain BEM2, stronger effect = lower value",0.952
same,normalized growth,"locus YER167W, strain BCK2, stronger effect = lower value",0.97
same,normalized growth,"locus YFR010W, strain ubp6, stronger effect = lower value",0.987
same,normalized growth,"locus YGL078C, strain dbp3, stronger effect = lower value",0.966
same,normalized growth,"locus YGL086W, strain mad1, stronger effect = lower value",1.01
same,normalized growth,"locus YGL167C, strain pmr1, stronger effect = lower value",0.96
same,normalized growth,"locus YGL173C, strain kem1, stronger effect = lower value",0.967
same,normalized growth,"locus YGL227W, strain vid30, stronger effect = lower value",0.963
same,normalized growth,"locus YGL240W, strain doc1, stronger effect = lower value",0.994
same,normalized growth,"locus YGL248W, strain PDE1, stronger effect = lower value",1.04
same,normalized growth,"locus YGL253W, strain hxk2, stronger effect = lower value",0.981
same,normalized growth,"locus YGR078C, strain PAC10, stronger effect = lower value",1.04
same,normalized growth,"locus YGR135W, strain pre9, stronger effect = lower value",0.963
same,normalized growth,"locus YGR229C, strain SMI1, stronger effect = lower value",1.02
same,normalized growth,"locus YGR252W, strain gcn5, stronger effect = lower value",1.1
same,normalized growth,"locus YHR013C, strain ard1, stronger effect = lower value",1
same,normalized growth,"locus YHR027C, strain rpn1, stronger effect = lower value",0.992
same,normalized growth,"locus YHR030C, strain SLT2, stronger effect = lower value",0.979 and 0.975
same,normalized growth,"locus YHR079C, strain IRE1 (second series), stronger effect = lower value",0.957
same,normalized growth,"locus YHR079C, strain IRE1, stronger effect = lower value",0.975
same,normalized growth,"locus YHR094C, strain hxt1, stronger effect = lower value",0.986
same,normalized growth,"locus YHR129C, strain ARP1, stronger effect = lower value",0.993
same,normalized growth,"locus YHR142W, strain chs7, stronger effect = lower value",0.987
same,normalized growth,"locus YHR200W, strain rpn10, stronger effect = lower value",0.981
same,normalized growth,"locus YIL066C, strain RNR3, stronger effect = lower value",1
same,normalized growth,"locus YIL073C, strain SPO22, stronger effect = lower value",0.952
same,normalized growth,"locus YIL125W, strain kgd1, stronger effect = lower value",0.961
same,normalized growth,"locus YIR030C, strain dcg1, stronger effect = lower value",0.948
same,normalized growth,"locus YJL092W, strain hpr5, stronger effect = lower value",0.975
same,normalized growth,"locus YJL095W, strain BCK1 (second series), stronger effect = lower value",0.983
same,normalized growth,"locus YJL095W, strain BCK1, stronger effect = lower value",1.06 and 0.982
same,normalized growth,"locus YJL115W, strain asf1, stronger effect = lower value",0.966
same,normalized growth,"locus YJL129C, strain trk1, stronger effect = lower value",1
same,normalized growth,"locus YJL134W, strain LCB3, stronger effect = lower value",0.967
same,normalized growth,"locus YJL154C, strain vps35, stronger effect = lower value",0.976
same,normalized growth,"locus YJL164C, strain tpk1, stronger effect = lower value",0.992
same,normalized growth,"locus YJL166W, strain qcr8, stronger effect = lower value",0.978
same,normalized growth,"locus YJL168C, strain set2, stronger effect = lower value",0.951
same,normalized growth,"locus YJL187C, strain SWE1 (second series), stronger effect = lower value",1.03
same,normalized growth,"locus YJL187C, strain SWE1, stronger effect = lower value",0.977
